WT yeast gro inh: growth inhibition of WT yeast, mitochondrial fusion screen; mitochondrial fusion phenotypic screen, WT strain; 2.1% of 190,000 active; inhibition, % at 10 µM; AID 1362; in the data active = inhibition above about 58%; tested in S. cerevisiae
Arbovirus anti: blocks arbovirus infection | AID 1251 | arbovirus infection cell-based antiviral screen | 0.37% of 200,000 active | inhibition, % at 10 µM; in the data active = inhibition above about 30%
PERK inhibitor: human PERK inhibition, primary cell-based screen; Q9NZJ5; inhibition, % at 5.6 µM; CHO PERK-DD fusion, SEAP luminescence translation reporter; 0.17% of 220,000 active;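 active = inhibition above the mean inhibition of all tested compounds plus 3 SD, set separately per screening campaign, cut at about 2.9% in these data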;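 also: PERK kinase domain activated by AP20187 dimerizer at 100 nM; 0% = DMSO with dimerizer and 100% = rapamycin at 8.4 µM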
ROMK mod: modulates human ROMK potassium channel activity | Tet-inducible ROMK, thallium flux fluorescence; actives lie on both sides | P48048 | B-score at 10 µM | 2% of 130,000 active;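 active = signal ratio slope over the read window, or its plate-corrected B-score, at least 3 SD from the plate mean, either direction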;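 also: B-score of the F/F0 ratio slope over 7 to 12 s after thallium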
Target sequence (P48048 whole entry, looked up): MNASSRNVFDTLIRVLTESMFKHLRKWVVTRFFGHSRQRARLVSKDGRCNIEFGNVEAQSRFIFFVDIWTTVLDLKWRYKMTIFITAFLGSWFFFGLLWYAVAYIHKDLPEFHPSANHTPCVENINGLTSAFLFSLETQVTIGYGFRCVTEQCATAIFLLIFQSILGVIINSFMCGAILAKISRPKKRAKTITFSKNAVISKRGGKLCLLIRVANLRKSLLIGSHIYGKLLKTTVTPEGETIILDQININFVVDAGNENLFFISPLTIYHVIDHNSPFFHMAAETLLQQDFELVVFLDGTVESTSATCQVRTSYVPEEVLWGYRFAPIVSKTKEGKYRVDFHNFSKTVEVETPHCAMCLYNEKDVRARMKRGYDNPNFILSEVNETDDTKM
* = called active by the depositor; . = no result given. Compounds with a hit are over-represented: about 3.3% of the library has one in this group of screens.

SMILES	WT yeast gro inh	Arbovirus anti	PERK inhibitor	ROMK mod
Cc1ccccc1OCCSCc1nc2ccccc2[nH]1	74.6*	66.2*	-1.1	0.191
CCOC(=O)N1CCN(CC(O)COC2CC(C)CCC2C(C)C)CC1 (centres undefined)	76.9*	-5.7	-1.0	.
O=C(OCC1OC2OC3(CCCCC3)OC2C2OC3(CCCCC3)OC12)c1ccccc1 (centres undefined)	73.7*	-3.2	0.9	-0.327
COC(=O)N/N=C/c1ccc(-c2ccc(C)c(Cl)c2)o1	1.7	-0.9	0.7	.
COC(=O)COC(=O)c1ccccc1NC(=O)c1ccccc1	70.6*	-7.5	0.1	.
CC(C)(C)OC(=O)N1CCC[C@H]1C(=O)NCc1ccc(Cl)cc1Cl	-9.6	-4.2	-0.8	-0.0373
O=C(Nc1ccc(Cl)c(Cl)c1)c1csc(-c2ccccc2)n1	12.0	-32.4	0.1	.
CCC(CC)C(=O)c1c[nH]c(C(=O)NCc2ccco2)c1	61.1*	-7.7	0.5	.
CCOC(=O)c1nc(Nc2ccc(Nc3ccccc3)cc2)c2ccccc2n1	71.8*	1.9	-0.7	0.945
COc1ccc(C2CC(c3ccccc3)=NN2C(=O)COC(=O)C2(C)CC2(Cl)Cl)cc1 (centres undefined)	72.2*	3.3	0.4	.
O=C(CN1CCCC1=O)NC1C2CC3CC(C2)CC1C3 (centres undefined)	-0.3	5.2	0.2	.
CCOC(=O)N1CCC(N2Cc3cccc(C(=O)Nc4ccc(CC)cc4)c3C2=O)CC1	69.3*	-5.9	-1.5	.
COc1ccc(-c2cnc3nc[nH]c(=O)c3n2)cc1	-9.0	-5.7	0.9	0.0925
O=c1ncn(-c2ccccc2F)c2ncccc12	2.6	5.2	0.8	-0.505
O=C1NN=C(c2ccc(Cl)cc2)CC1c1cccc(Br)c1 (centres undefined)	76.9*	15.8	0.9	-1.47
COC(=O)c1cc(C(=O)OC)n(Cc2ccc(C)cc2)c1C	9.8	-0.7	-0.5	0.622
COc1ccc(C2c3sc(=O)[nH]c3SC3C4CCC(C4)C23)cc1 (centres undefined)	65.3*	0.7	0.6	.
COC(=O)N/N=C/c1cc(C)n(-c2ccccc2)c1C	5.8	-7.5	-0.5	0.861
N=c1n(Cc2ccccc2)c2ccccc2n1CC(O)COc1ccc(Cl)cc1Cl (centres undefined)	93.8*	-30.9	-0.2	-1.65
CCOC(=O)C1=C(C)NC(SC(C)=O)=NC1c1ccc(OC(C)=O)c(OC)c1 (centres undefined)	76.0*	6.6	1.8	-0.339
CCCOP(=O)(OCCC)C(Nc1ccc(C(=O)O)cc1)c1ccccc1 (centres undefined)	-6.5	0.9	0.2	-0.0532
Cc1oc(-c2cccc3ccccc23)nc1CN1CCN(c2ncnc3ccccc23)CC1	62.7*	-25.5	-1.3	.
Cc1cccc2c1N(CCCOc1ccc(C(C)(C)C)cc1)C(=O)C2=O	97.1*	-40.7	1.4	.
COc1ccc(Cc2noc(CN(C)CC3(N4CCOCC4)CCCCC3)n2)cc1OC	10.8	3.7	1.2	0.19
N#Cc1c(NC(=S)NC(=O)C2CCCC2)sc2c1CCCCC2	66.4*	10.6	0.9	.
SMILES	WT yeast gro inh	Arbovirus anti	PERK inhibitor	ROMK mod
Cn1c(C23CC4CC(CC(C4)C2)C3)n[nH]c1=S	7.7	-4.0	0.7	.
CC(C)Cc1cc(C(=O)NCc2cccnc2)no1	-1.3	10.6	0.6	.
COc1cccc2sc(Nc3nnc(-c4ccccc4Cl)o3)nc12	8.6	-21.7	-1.1	.
O=c1cc(-c2ccc(F)cc2)[nH][nH]1	-3.7	-4.0	0.9	-0.0297
Cc1ccc(NC(CNS(=O)(=O)c2ccc(Cl)cc2)c2ccccc2)cc1 (centres undefined)	87.7*	-38.3	0.3	.
COc1ccc(C2CC(c3ccccc3)=NN2C(=O)c2cccs2)cc1 (centres undefined)	77.8*	-11.2	1.0	.
Cc1cccc(-c2nnc(SCc3ccccc3)o2)c1	65.0*	5.3	0.6	.
CCOC(=O)C(C)Oc1cccc2c(=O)n(CC(=O)NCc3ccccc3)ccc12 (centres undefined)	.	.	-0.4	1.94
COCCN1C(=O)/C(=C/c2ccc(N3CCCC3)cc2)SC1=S	7.5	-6.2	0.7	-3.49*
COc1ccc2oc(=O)c(-c3csc(Nc4cccc(O)c4)n3)cc2c1	74.0*	-31.8	1.8	-0.177
Cc1cc(C)n(C(=O)/C(C#N)=N\Nc2ccccc2[N+](=O)[O-])n1	-1.6	-6.0	1.0	0.735
O=C(Nc1nc2ccccc2s1)c1ccc(N2CCCCC2)c([N+](=O)[O-])c1	23.6	37.7*	0.9	.
COc1ccc(OCCCC(=O)Nc2cccc([N+](=O)[O-])c2C)cc1	-14.7	0.7	0.5	.
Cc1cccc(C)c1NC(=O)COC(=O)CCc1ccc(S(=O)(=O)N2CCCCC2)cc1	-22.5	-2.6	0.5	.

Screening results as filed in PubChem BioAssay.
